Hits are enriched below; roughly 12% of the tested compounds scored in any of these assays.
G9a inh: qHTS Assay for Inhibitors of Histone Lysine Methyltransferase G9a; Histone-lysine N-methyltransferase EHMT2 (Homo sapiens), Q96KQ7; G9a H3K9 monomethylation, AlphaScreen, 2 h; Potency, µM (titrated, usually from 102 µM), for inactives: top-dose activity, negative = inhibition, most hits filed as inhibitors; 8.8% of 350,000 active; further: on the % scale 0 is the no-effect control and ±100 the full control effect; nearly all actives have a fitted effect of over 75% in size
Target sequence (Q96KQ7 913-1193 limits assumed): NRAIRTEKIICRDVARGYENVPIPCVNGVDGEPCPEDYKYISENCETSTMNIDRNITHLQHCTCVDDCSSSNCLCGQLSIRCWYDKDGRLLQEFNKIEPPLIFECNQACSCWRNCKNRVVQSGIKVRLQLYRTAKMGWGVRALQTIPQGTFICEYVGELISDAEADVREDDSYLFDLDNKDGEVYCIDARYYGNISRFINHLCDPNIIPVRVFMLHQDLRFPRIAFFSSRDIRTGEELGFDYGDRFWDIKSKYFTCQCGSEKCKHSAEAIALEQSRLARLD
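Methyltransferase reactions run at room temperature for 2 h (20 nM enzyme, 500 nM biotin-H3K9 peptide, 20 uM SAM) after a 15 min compound preincubation; product detected by AlphaScreen beads and anti-H3K9me1 antibody.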
L3MBTL1 block: qHTS Assay for the Inhibitors of L3MBTL1. 0.66% of 230,000 active. AlphaScreen L3MBTL1–H3K9me1 peptide binding. Lethal(3)malignant brain tumor-like protein 1 (Homo sapiens), Q9Y468. Potency, µM (highest dose often 57.1 µM), for inactives: at the highest dose activity, negative = inhibition, hits mostly inhibitors; further: on the % scale 0 is the no-effect control and ±100 the full control effect; nearly all actives have a fitted effect of over 60% in size
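L3MBTL1 50 nM + b-AHA-H3(1-15)K9me1 75 nM, 30 min RT; compound added, 30 min RT; streptavidin donor/Ni-chelate acceptor beads 10 ug/mL each final, 30 min RT dark; AlphaScreen read.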
BAZ2B block: qHTS Assay for Inhibitors of BAZ2B; Potency, µM (top dose mostly 114 µM), inactives show at the highest dose activity change, negative = inhibition, usual class: inhibitors; AlphaScreen BAZ2B-H3K14Ac peptide displacement; 4.4% of 360,000 active; Bromodomain adjacent to zinc finger domain protein 2B (Homo sapiens), Q9UIF8; further: on the % scale 0 is the no-effect control and ±100 the full control effect; nearly all actives have a fitted effect of over 60% in size
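Multi-concentration screen (max 110 uM) measuring displacement of acetylated histone H3 peptide from BAZ2B by AlphaScreen, using 50 nM protein, 50 nM peptide and 10 ug/mL streptavidin donor plus Ni-chelate acceptor beads.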
HP1b chromo inh: HTS for Inhibitors of HP1-beta Chromodomain Interactions with Methylated Histone Tails. Chromobox protein homolog 1 (Homo sapiens), P83916. AlphaScreen HP1-beta / biotin-H3K9me3 peptide binding. Potency, µM (titrated, usually from 114 µM), inactives show top-dose activity change, negative = inhibition, most hits filed as inhibitors. 0.56% of 390,000 active. AID 540317, 2011; further: nearly all actives have a fitted effect of over 70% in size
Target sequence (P83916 whole entry, looked up): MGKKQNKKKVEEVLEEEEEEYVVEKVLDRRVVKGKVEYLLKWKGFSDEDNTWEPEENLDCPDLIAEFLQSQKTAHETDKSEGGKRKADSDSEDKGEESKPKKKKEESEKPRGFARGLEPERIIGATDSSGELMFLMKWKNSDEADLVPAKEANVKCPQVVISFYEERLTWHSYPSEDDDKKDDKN
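HP1-beta protein (50 nM final) preincubated 30 min at room temperature with biotinylated H3(1-18)K9me3 peptide (50 nM) in PBS pH 7.4, 0.01% Tween-20, then compound added for 30 min. AlphaScreen streptavidin donor/nickel chelate acceptor beads (10 ug/mL final), 30 min dark, luminescence read.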
Sfp PPTase inh: qHTS Assay for Inhibitors of Bacillus subtilis Sfp phosphopantetheinyl transferase (PPTase) | Biochemical Sfp PPTase activity, qHTS | AID 1490, 2009 | 4'-phosphopantetheinyl transferase ffp (Bacillus subtilis), Q9F4F7 | 3.5% of 310,000 active | Potency, µM, inactives show largest response in the series, negative = inhibition, hits mostly inhibitors;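 further: the enzyme is Sfp with the accession as filed and its product quenches rhodamine fluorescence; 0% = enzyme reaction without inhibitor and -100% = no enzyme wells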
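Buffer: 50 mM Hepes-Na pH 7.6, 10 mM MgCl2, 0.01% Nonidet P-40, 0.01% BSA. Enzyme 15 nM, pre-exposed to compound 15 min; substrates then added and fluorescence change tracked over 30 min.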
JMJD2A Tudor inh: qHTS Assay for Inhibitors of JMJD2A-Tudor Domain | AID 504339, 2011 | 4.4% of 390,000 active | Potency, µM (doses to about 114 µM), inactives show at the highest dose activity change, negative = inhibition, hits mostly inhibitors | AlphaScreen JMJD2A-Tudor / H3K4me3 peptide binding | Lysine-specific demethylase 4A (Homo sapiens), O75164; further: on the % scale 0 is the no-effect control and ±100 the full control effect; nearly all actives have a fitted effect of over 50% in size
The depositor's hits bear a star; ? = inconclusive; nt = not tested or not shown; ! = a repeat was not active; [ ] = dose if it differs, or a comment. The call rests on the fitted dose curve; in most records, active means well fitted curve in the direction sought with a large enough effect; inconclusive means small, poorly fitted or top-dose-only effect, or another doubt; inactive means no such curve, though single readings can be large; an effect the other way counts as inactive or inconclusive. Potency means the concentration at half of the fitted maximal effect.

SMILES	G9a inh	L3MBTL1 block	BAZ2B block	HP1b chromo inh	Sfp PPTase inh	JMJD2A Tudor inh
CC1CCCN(S(=O)(=O)c2cccc3nonc23)C1 (stereo unspecified)	18%	nt	-17%	36%	15%	-15%
Cc1cccc(C)c1NCc1n[nH]c(=S)n1-c1ccccc1	11µM*	?	-25%	23%	79µM*	40µM*
N=C1SCC(=O)N1c1ncc(Cc2ccccc2Cl)s1	15%	15%	8%	-3%	4%	-16%
Cc1ccc(Cl)cc1N1CCN(C(=O)c2cn(C)c3ccc(S(=O)(=O)N4CCCC4)cc3c2=O)CC1	-8%[59 µM]	nt	nt	1%	nt	-30%
CC(NC(=O)C(=O)NN=C1CCCCCCCCCCC1)c1ccccc1 (stereo unspecified)	-47%[59 µM]	1%	-33%	28%	10%	-11%
O=C(O)c1cccn2c(=O)c3ccccc3nc12	?	3%	?	6%	7%	79µM*
CCN(CC)S(=O)(=O)c1cccc(-c2n[nH]c(=S)n2/N=C/c2ccc(OC)cc2)c1	?	-14%	-4%	-13%	79µM*	?
Nc1ccc2nc[nH]c2c1	50µM*	-11%	-35%	6%	-20%	?
COc1cc(OC)c2ccc(=O)oc2c1C(CC(=O)N1CCCC(C)C1)c1ccc2c(c1)OCO2 (stereo unspecified)	6%[12.7 µM]	nt	50µM*	-10%	-3%	?
O=C(Cn1nc(CNc2ccc(Br)cc2)[n+]2c1CCCCC2)c1ccc([N+](=O)[O-])cc1	71µM*	-30%	?	-18%	56µM*	-32%
[O-]/C(=C(\C(=S)Nc1cccc2ccccc12)[n+]1ccccc1)c1ccc(Cl)s1	?	?	35µM*	?	-28%	?
CCOC(=O)C1CCCN(Cc2cccc(Oc3ccccc3)c2)C1 (stereo unspecified)	79µM*	2%	?	?	-15%	3.2µM*
Cc1ccc(-c2cc(C(=O)NN3CCOCC3)c3cc(Br)ccc3n2)o1	?	-5%	-33%	17%	25µM*	-13%
COc1ccccc1NC(=O)CSCc1cc(=O)c2cccc(Cl)c2[nH]1	-5%[59 µM]	nt	2%	27%[57 µM]	nt	3%
COc1ccc(NC(=O)CC2C(=O)N(c3cccc(OC)c3)C(=O)N2Cc2ccco2)cc1 (stereo unspecified)	-12%	nt	1%	15%	8%	-20%
c1ccc2c(c1)Nc1cc3ccccc3cc1O2	nt	nt	nt	18%	nt	-15%
C=CCNC(=O)c1ccc2c(=O)n(CCCN3CCCC3=O)c(=S)[nH]c2c1	?	nt	?	11%	79µM*	50µM*
COc1ccc(OC)c2c(=O)cc(C(=O)O)[nH]c12	25µM*	nt	?	-2%	-24%	79µM*
O=C(CCCN1C(=O)/C(=C/c2cccs2)SC1=S)Nc1ccccn1	?	35µM*	?	?	?	?
c1coc(CNc2nc(-c3cccs3)cs2)c1	20µM*	28µM*	45µM*	-32%	-7%	?
COc1cc(C(=O)NCc2ccc3[nH]c(C)cc3c2)cc(OC)c1OC	?	-1%	-37%	29%	10%	-9%
COC(=O)c1c(Cl)c2n3ccccc3c(C)c(-c3ccccc3)c-2c1C(=O)OC	8.9µM*	?	?	?	-28%	?
Cc1[nH]ccc(=O)c1Cc1c(Cl)cccc1Cl	2%	nt	-2%	20%	6%	-1%
CN(C)C(=O)c1cn(-c2ccccc2)nc1-c1cc2ccccc2o1	4%[12.7 µM]	?	-15%	13%	-1%	-10%
N#CC(OC(=O)c1ccccc1)c1ccccc1 (stereo unspecified)	nt	nt	nt	155%	nt	72%
SMILES	G9a inh	L3MBTL1 block	BAZ2B block	HP1b chromo inh	Sfp PPTase inh	JMJD2A Tudor inh
Cc1c(Cl)cccc1NC(=O)CCn1nc(C)c2c(C)n(-c3ccccc3)nc2c1=O	0%[59 µM]	nt	1%	42%	nt	0%
COc1ccc(OC)c(NC2c3ncccc3C(=O)N2Cc2ccco2)c1 (stereo unspecified)	50µM*	-5%	?	3%	-7%	-34%
COc1ccc(NC(=O)CSc2nc3nc(C)cc(C)c3c(=O)[nH]2)cc1	-1%[0.501 µM]	nt	-9%	8%[57 µM]	-5%	-21%
COCCCC1CCN(C(=O)C2CCC(=O)N(Cc3cccc(F)c3)C2)CC1 (stereo unspecified)	-6%[0.0925 µM]	nt	0%	24%	2%	-5%
COc1ccc(OC)c(Nc2nc(NCCO)c3ccccc3n2)c1	nt	-2%	50µM*	-15%	-20%	45µM*
CCOc1ccc(NC(=S)NCc2ccc3[nH]c(C)cc3c2)cc1	?	nt	nt	-15%	-13%	50µM*
CCN(CC(=O)NCc1cccs1)C(=O)c1ccc(NS(=O)(=O)c2cccc([N+](=O)[O-])c2)cc1	?	5%	11%	2%	nt	-11%
CSCC[C@H](NC(=O)c1ccc(Cl)c(S(=O)(=O)N2CCCC2)c1)c1nc2ccccc2[nH]1	35µM*	-22%	?	5%	-1%	-26%
COc1ccc(-c2nc3cnc(N4CCNCC4)nc3n(-c3ccc(OC)cc3)c2=O)cc1	3%[0.501 µM]	nt	nt	nt	15%	nt
O=C(Nc1ccc(N2CCCC2)cc1)c1cc2ccccc2o1	nt	nt	25µM*	-12%	?	?
CC(C)OC(=O)c1cc(=O)[nH]c2ccccc12	-2%	-1%	3%	15%	2%	-14%
O=C(NCC(c1cccs1)N1CCOCC1)c1ccccc1NS(=O)(=O)c1cc([N+](=O)[O-])ccc1Cl (stereo unspecified)	45µM*	8%	-4%	26%	13%	-7%
COc1ccccc1CNS(=O)(=O)c1ccc(-c2cnc(C3CC3)o2)cc1	7%[59 µM]	nt	89µM*!	2%[57 µM]	-7%	-36%
COC(=O)c1cc(S(=O)(=O)N(C)C2CCCCC2)c[nH]1	?	nt	-7%[57.1 µM]	35%	11%	-6%
CCc1ccc(-n2cccc2/C=C2/C(=N)N3C(=NC2=O)SN=C3S(C)(=O)=O)cc1	45µM*	?	40µM*	-3%	1%	56µM*

Source: PubChem BioAssay (National Center for Advancing Translational Sciences (NCATS))
